Source: PubChem (National Center for Advancing Translational Sciences (NCATS))
VACV Venus inh: qHTS for Stage-Specific Inhibitors of Vaccinia Orthopoxvirus: Venus Reporter Primary qHTS. Vaccinia virus Venus reporter expression, fluorescence. AID 720580, 2013. Potency, µM (doses to about 36.5 µM), usual class: inhibitors. actives 0.46% (n = 330,000); calls by dose curve; tested in A549 cells; also: nearly all actives have a fitted effect of over 30% in size
HCV inh: qHTS Assay for Inhibitors of Hepatitis C Virus (HCV); Huh7.5.1 HCVcc-Cre infection, luciferase reporter, 44 h; Potency, µM (series often up to 41.8 µM), most hits filed as inhibitors; actives 3.4% (n = 340,000); AID 651820, 2012; active = well fitted inhibition curve with a large enough effect; inconclusive = small, poorly fitted or top-dose-only effect, or another doubt; inactive = no such curve, though single readings can be large or run the other way
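Infectious HCV cell culture screen: compound-treated cells (1,000/well, pre-plated 4 h) are infected with HCVcc-Cre at roughly 0.5 moi and grown 44 h. Infection is quantified by luciferase signal after 15 min substrate incubation at room temperature.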
FMDV inh: High Throughput Screening for Foot and Mouth Disease Virus Antivirals; actives 1.2% (n = 410,000); Potency, µM (highest dose often 57.9 µM), hits mostly inhibitors; FMDV antiviral cell-based qHTS; calls by dose curve; tested in HEK293T cells; also: read-out not given here; nearly all actives have a fitted effect of over 45% in size
HCMV inh: qHTS Assay for inhibitors of the human cytomegalovirus (HCMV). HFF cells, HCMV-luciferase reporter, 72 h; hits give low values. activity change, negative = inhibition, % at 57.5 µM. actives 4.5% (n = 410,000); in the data active = activity change below about -60%; inconclusive = no clear call, values can overlap the other calls; inactive = above about -39%
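Compounds were evaluated in HFFs infected with an HCMV luciferase reporter virus (MOI 1 PFU/cell). Luciferase in lysates collected 72 h post infection served as the replication measure.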
VACV mCherry inh: qHTS for Stage-Specific Inhibitors of Vaccinia Orthopoxvirus: mCherry Reporter Primary qHTS; AID 720579, 2013; Potency, µM (highest dose often 36.5 µM), hits mostly inhibitors; Vaccinia virus mCherry reporter infection, fluorescence; actives 0.63% (n = 310,000); calls by dose curve; tested in A549 cells; also: nearly all actives have a fitted effect of over 35% in size
Hits are given with their value; . = inactive; ? = inconclusive; / = no result shown; [ ] = dose if it differs, or a comment. The list is not random: actives were taken first. Their share in the collection is about 7.3%.

SMILES	VACV Venus inh	HCV inh	FMDV inh	HCMV inh	VACV mCherry inh
O=C(Cc1ccc(Cl)cc1)N/N=C/c1ccccc1	/	.	.	-68.2	/
CCOc1ccc(S(=O)(=O)N2c3ccccc3CC2C)cc1 (stereo not drawn)	/	8.9µM	.	.	/
CC(Nc1oc(-c2ccc(COc3ccc(Cl)cc3)o2)nc1C#N)c1ccccc1 (stereo not drawn)	.	/	.	-74	.
CCN(CC)CCn1c2c(c(SCC(=O)Nc3nc(C)cs3)nc1=O)CCC2	.	.	.	.	.
C/C(=N\NC(=O)CO/N=C(\C)c1cccs1)c1ccc(N)cc1	/	.	.	.	/
Cc1ccc2c(c1)cc(CN(C)Cc1nc(C)cs1)c(=O)n2C	.	/	.	/	.
Cc1cc(F)ccc1NC(=O)c1c(C)oc2c1C1=NCCN1C=N2	.	/	.	.	.
COc1ccc(CCNC(=O)Cn2nc(C)n3c(cc4cc(F)ccc43)c2=O)cc1OC	.	/	.	.	.
Cc1ccc(S(=O)(=O)N2CCCN(S(=O)(=O)c3ccc4c(c3)OCCO4)CC2)cc1	.	.	?	.	.
CCOC(=O)Cn1nc(/C=C/c2ccc(OC)cc2)ccc1=O	.	.	.	-106	.
COc1cc(/C=C2/SC(=S)NC2=O)ccc1OS(=O)(=O)c1ccc(C)cc1	.	.	28µM	/	.
Cn1cc(SCC(=O)Nc2ccc3c(c2)OCO3)c2ccccc21	.	.	.	.	.
O=C(COc1ccc(Cl)cc1)Nc1ccc(N2CCN(C(=O)c3ccco3)CC2)cc1	?	10µM	/	-85.9	.
CCN(CC)C1=NC(=[N+](CC)CC)c2ccccc21	/	?	?	-103	/
Nc1nc(N)nc(-c2ccc(Oc3ccccc3)cc2)n1	.	.	/	.	.
Cc1cc(OC(C)C(=O)NC2CCN(Cc3ccccc3)CC2)c2c(C)cc(=O)oc2c1 (stereo not drawn)	/	?	.	/	/
CC[C@@H]1CCCCc2ccccc2[C@H](C(=O)C[C@H](O)CC(C)=O)OC1=O	.	.	.	.	.
CCN(CC)C(=O)CSc1nc2c(sc(=S)n2-c2ccccc2)c(=O)n1-c1ccccc1OC	.	?	.	?	.
COc1ccccc1N1CCN(C(c2ccccc2Cl)c2nnnn2C(C)(C)C)CC1 (stereo not drawn)	?	.	?	/	/
COc1cccc(NC(=O)Cn2c(=O)n(-c3ccccc3)c(=O)c3oc4ccccc4c32)c1	.	.	.	-67.9	.
CC(C)(C)NC(=S)N/N=C/c1cccnc1	.[7.34 µM]	.	.	-65	.[7.34 µM]
COc1cccc2sc(Nc3nnc(-c4cccs4)o3)nc12	?	?	.	-86	?
CN(C(=O)COC(=O)c1c2c(nc3ccccc13)/C(=C/c1cccc([N+](=O)[O-])c1)CCC2)C1CCS(=O)(=O)C1 (stereo not drawn)	.	1.8µM	.	?	.
CC1=CC(=NOS(=O)(=O)c2ccc(C)cc2)CC(C)(C)C1	.	/	.	.	.
CC(C)C[C@H]1CNC(=S)N1CC1CCCN1C[C@H](Cc1ccccc1)N1C[C@H](Cc2ccc(O)cc2)N(CC2CCCCC2)C1=S (stereo partly drawn)	?	10µM	.	.	?
SMILES	VACV Venus inh	HCV inh	FMDV inh	HCMV inh	VACV mCherry inh
O=C(CCl)Nc1cc(-c2ccccc2)nn1-c1ccccc1	/	14.1µM	.	-87.3	/
Cc1ccc(CN2C(=O)c3ccccc3C2c2nnnn2-c2c(C)cccc2C)cc1 (stereo not drawn)	.	/	.	.	.
CCn1c(SCC(=O)Nc2nccs2)nnc1-c1ccc(S(=O)(=O)N2CCCCC2)cc1	/	?	25µM	.	/
COc1ccc(NC(=O)N2CC3(CCN(S(C)(=O)=O)CC3)C2)cc1	/	/	.	/	/
O=C(c1ccc2c(c1)N(Cc1ccccc1)C(=O)c1ccccc1S2(=O)=O)N1CCCCCC1	.	/	.	.	.
CCOC(=O)C1=CN(Cc2ccco2)S(=O)(=O)NC1CC (stereo not drawn)	.	?	.	.	.
CCCOc1ccc(-c2cnc(N)s2)cc1	5.01µM	?	.	.	4.47µM
N=c1ccn(Cc2cccc(Cl)c2)cc1	?	2.51µM	?	-71.0	/
COc1cccc(C(=O)NCC2CCN(C(=O)C(=O)c3cc4ccccc4o3)CC2)c1	/	/	/	.	/
COc1ncc2nc(-c3ccc(Cl)cc3)c(=O)n(Cc3cccs3)c2n1	/	/	.	/	/
Cc1cc(=O)n2nc(N3CCC(C(=O)N4CCN(c5ccccc5)CC4)CC3)sc2n1	.	.	.	.	.
COc1ccc(C(=O)O/N=C(\N)Cc2ccc(Cl)cc2)cc1OC	?	32µM	?	?	/
C[C@H](CO)N1C[C@H](C)[C@@H](CN(C)CC2CC2)Oc2c(NS(=O)(=O)c3ccc(F)cc3)cccc2C1=O	.	?	.	.	.
CC(C)C[C@H]1CNC(=S)N1CC1CCCN1C[C@H](CC(C)C)N1C[C@H](Cc2ccc(O)cc2)N(CC2CCCCCC2)C1=S (stereo partly drawn)	28µM	.	?	-102	?
Cc1nc2ccccc2n1/N=C/c1ccc([N+](=O)[O-])o1	11µM	10µM	/	-67	7.9µM
CC(NS(=O)(=O)c1cccc(C(=O)NCc2ccncc2)c1)c1ccccc1 (stereo not drawn)	/	.	.	-100	/
Cc1nc2ccccc2c2oc(C(=O)NCCCN3CC(C)CC(C)C3)cc12 (stereo not drawn)	/	?	.	.	/
CC1CCN(C(=O)c2ccc(S(=O)(=O)Cc3ccccc3F)c([N+](=O)[O-])c2)CC1	.	?	20µM	-76	.
CCCCN1CCC(=O)C(C(=O)OCC)=C1C(=O)OCC	.	.	.	.	.
CC1CCN(CC(O)COCCC23CC4CC(CC(C4)C2)C3)CC1 (stereo not drawn)	.	35µM	/	-75	?
CC1CCCCN1C(=O)c1ccc2c(c1)N(Cc1cccc(Cl)c1)C(=O)c1ccccc1S2=O (stereo not drawn)	.	/	.	-67.9	.
CCN(CC)c1nc(C#N)cc(-c2ccc(OC)cc2)n1	?	7.1µM	?	.	/
COc1ccc(O)c(/C=N/NC(=O)c2ccc(CSc3nc(C)cc(C)n3)cc2)c1	?	5.62µM	?	-89.6	8.91µM
C[C@H](CO)N1C[C@H](C)[C@@H](CN(C)C(=O)Nc2ccc(C(F)(F)F)cc2)Oc2ccc(NS(=O)(=O)c3ccc(F)cc3)cc2C1=O	.	.	.	.	.
Cc1cccc(C(C)C)c1NC(=O)c1ccc2c(c1)CCN2S(C)(=O)=O	.	/	.	.	.
CC(C)=CCCC1(C)C=Cc2c(c(C)cc3c2[nH]c2cc(O)ccc23)O1 (stereo not drawn)	.	.	.	-104.4	.
Cc1ccc2nc(/C(C#N)=C/c3ccc(-c4ccccc4C(=O)O)o3)[nH]c2c1	/	.	.	.	/
CN(Cc1ccccc1)C(=O)c1ncn(C)c1C(=O)N(C)Cc1ccccc1	.	.	.	.	.
O=C(C#Cc1ccccc1)c1ccc([N+](=O)[O-])cc1	.	?	22.4µM	-88.5	.
COc1ccc(CN2CCc3c(c(=O)n4ncc(C(=O)N5CCN(c6ccccc6OC)CC5)c4n3C)C2)cc1	?	/	?	-84	.[7.34 µM]
